Data on two compounds can be found in PubChem BioAssay (EPA / NIEHS).

Activity calls are given as the source filed them. How the source made its calls: active means hit-call score of the fitted dose curve at least 0.9, where 1 is the maximum; inactive means score below 0.9.

Experiment [1] is described as follows: CEETOX_H295R_PROG: CeeTox H295R High-throughput Steroidogenesis Assay for Progesterone (PROG) (AID 2283442).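 On AC50: human H295R adrenal cells primed with 10 µM forskolin before dosing; progesterone secreted into medium by H295R cells measured by HPLC-MS/MS.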 Conditions: actives raise or lower the signal. The essentials:
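Steps: seed H295R cells and let them adhere overnight; prime 48 h with 10 uM forskolin; dose with compound in DMSO at 0.1% final for 48 h; extract medium steroids with MTBE; measure progesterone by LC-MS/MS. MTT viability was run in the same wells.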

Read-out in experiment [2]: Tumor necrosis factor receptor superfamily member 6 (Homo sapiens) (UniProt P25445)
The experiment is described as follows: LTEA_HepaRG_FAS: Life Technologies and Expression Analysis (LTEA) Assay for Fas cell surface death receptor (FAS) using HepaRG (AID 2283447). Conditions: mRNA level, 48 h; actives raise or lower the signal. In a few lines:
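Differentiated HepaRG cells in serum-free induction medium were exposed 48 h to 8 half-log concentrations up to 100 uM in 0.5% DMSO, in duplicate. FAS mRNA was measured by qRT-PCR normalised to ACTB, GAPDH and POLR2A; bidirectional fit versus DMSO.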

Read-out in experiment [3]: Fatty acid synthase (Homo sapiens) (UniProt P49327)
Description: LTEA_HepaRG_FASN: Life Technologies and Expression Analysis (LTEA) Assay for Fatty Acid Synthase (FASN) using HepaRG (AID 2283448).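 Further: differentiated human HepaRG liver cells in serum-free induction medium.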 To be noted: mRNA level, 48 h; actives raise or lower the signal. In a few lines:
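HepaRG, 48 h exposure, 8-pt half-log series top 100 uM, 0.5% DMSO vehicle, duplicates. Readout: FASN transcript by Fluidigm qRT-PCR; housekeeping-normalized; bidirectional curve fit vs DMSO baseline.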

Read-out in experiment [4]: Cyclin Dependent Kinase Inhibitor 1A (CDKN1A), CDKN1A (gene 1026)
Description: LTEA_HepaRG_CDKN1A: Life Technologies and Expression Analysis (LTEA) Assay for Cyclin Dependent Kinase Inhibitor 1A (CDKN1A) using HepaRG (AID 2283450). To be noted: mRNA level, 48 h; actives raise or lower the signal. The essentials:
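Read-out is CDKN1A mRNA by TaqMan qRT-PCR, normalized to three housekeeping genes and fitted in both directions against the DMSO baseline. Human HepaRG cells were treated 48 h with test chemicals up to 100 uM in half-log steps, 0.5% DMSO.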

Read-out in experiment [5]: Cyclin D1 (CCND1), CCND1 (gene 595)
Description: LTEA_HepaRG_CCND1: Life Technologies and Expression Analysis (LTEA) Assay for Cyclin D1 (CCND1) using HepaRG (AID 2283451). To be noted: mRNA level, 48 h; actives raise or lower the signal. The essentials:
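HepaRG plated 48 h, medium switched to serum-free induction medium, chemicals added in duplicate (top 100 uM, half-log steps, 0.5% DMSO) for 48 h, cells lysed, RNA measured by TaqMan qRT-PCR.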

Read-out in experiment [6]: catalase (CAT), CAT (gene 847)
Description: LTEA_HepaRG_CAT: Life Technologies and Expression Analysis (LTEA) Assay for catalase (CAT) using HepaRG (AID 2283452). To be noted: mRNA level, 48 h; actives raise or lower the signal. In a few lines: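 HepaRG cells in serum-free induction medium, 0.5% DMSO vehicle, exposed 48 h in duplicate over 8 half-log concentrations from 100 uM. CAT mRNA measured by qRT-PCR, normalized to ACTB, GAPDH, POLR2A; bidirectional fit versus DMSO.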

Read-out in experiment [7]: flavin-containing dimethylaniline monooxygenases 3 (FMO3), FMO3 (gene 2328)
The experiment is described as follows: LTEA_HepaRG_FMO3: Life Technologies and Expression Analysis (LTEA) Assay for flavin-containing dimethylaniline monooxygenases 3 (FMO3) using HepaRG (AID 2283453). To be noted: mRNA level, 48 h; actives raise or lower the signal. In a few lines:
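Eight-point concentration-response in serum-free HepaRG cultures (top 100 uM, 0.5% DMSO, 48 h). Read-out: FMO3 mRNA level normalized to three endogenous control genes, fitted bidirectionally versus vehicle.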

Read-out in experiment [8]: Cytochrome P450 (CYP1A1), CYP1A1 (gene 1543)
Description: LTEA_HepaRG_CYP1A1: Life Technologies and Expression Analysis (LTEA) Assay for Cytochrome P450 (CYP1A1) using HepaRG (AID 2283454). Conditions: mRNA level, 48 h; actives raise or lower the signal. The essentials:
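HepaRG, 48 h post-plating switched to serum-free induction medium; 8-pt conc-response (top 100 uM, half-log, 0.5% DMSO), duplicates, 48 h. Lysis in RLT, TaqMan qRT-PCR for CYP1A1; gain or loss vs DMSO.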

Read-out in experiment [9]: CFLAR gene, CFLAR (gene 8837)
The experiment is described as follows: LTEA_HepaRG_CFLAR: Life Technologies and Expression Analysis (LTEA) Assay for CFLAR gene using HepaRG (AID 2283455). To be noted: mRNA level, 48 h; actives raise or lower the signal. In a few lines:
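qRT-PCR read-out (Fluidigm/TaqMan) of CFLAR mRNA, normalized to three housekeeping genes, in differentiated human HepaRG cells after 48 h chemical exposure; 8-point half-log series from 100 uM in 0.5% DMSO; bidirectional curve fitting versus DMSO.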

Read-out in experiment [10]: Forkhead box O1 (FOXO1), FOXO1 (gene 2308)
The experiment is described as follows: LTEA_HepaRG_FOXO1: Life Technologies and Expression Analysis (LTEA) Assay for Forkhead box O1 (FOXO1) using HepaRG (AID 2283456). To be noted: mRNA level, 48 h; actives raise or lower the signal. In a few lines:
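HepaRG, 48 h exposure, 8-pt half-log series from 100 uM in 0.5% DMSO, duplicates; Fluidigm qRT-PCR mRNA, housekeeping-normalised; bidirectional fit vs DMSO baseline.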

Read-out in experiment [11]: growth arrest and DNA damage 45 (GADD45A), GADD45A (gene 1647)
The experiment is described as follows: LTEA_HepaRG_GADD45A: Life Technologies and Expression Analysis (LTEA) Assay for growth arrest and DNA damage 45 (GADD45A) using HepaRG (AID 2283458). To be noted: mRNA level, 48 h; actives raise or lower the signal. The essentials: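 HepaRG, 48 h exposure, 8 conc. (top 100 uM, half-log steps), 0.5% DMSO vehicle, duplicates. Read-out: qRT-PCR mRNA level, housekeeping-normalized (ACTB/GAPDH/POLR2A). Curves fit bidirectionally vs DMSO baseline.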

Read-out in experiment [12]: Forkhead box O3 (FOXO3), FOXO3 (gene 2309)
The experiment is described as follows: LTEA_HepaRG_FOXO3: Life Technologies and Expression Analysis (LTEA) Assay for Forkhead box O3 (FOXO3) using HepaRG (AID 2283459). Conditions: mRNA level, 48 h; actives raise or lower the signal. In a few lines: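 qRT-PCR readout of FOXO3 transcript, normalized to three housekeeping genes (ACTB, GAPDH, POLR2A); gain or loss fitted against 0.5% DMSO vehicle. HepaRG cells, 48 h chemical exposure, 8-point half-log series, top 100 uM.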

Read-out in experiment [13]: growth arrest and DNA damage 45 (GADD45B), GADD45B (gene 4616)
Description: LTEA_HepaRG_GADD45B: Life Technologies and Expression Analysis (LTEA) Assay for growth arrest and DNA damage 45 (GADD45B) using HepaRG (AID 2283461). Conditions: mRNA level, 48 h; actives raise or lower the signal. In a few lines: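 HepaRG, ~100,000 cells/well, 48 h plating; serum-free induction medium; cpd 100 uM top, half-log x8, 0.5% DMSO, duplicate, 48 h; lysis in RLT, RNA isolation, qRT-PCR; norm ACTB/GAPDH/POLR2A; bidirectional fit vs DMSO.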

Read-out in experiment [14]: ABC Transporter (ABCC3), ABCC3 (gene 8714)
The experiment is described as follows: LTEA_HepaRG_ABCC3: Life Technologies and Expression Analysis (LTEA) Assay for ABC Transporter (ABCC3) using HepaRG (AID 2283462). Conditions: mRNA level, 48 h; actives raise or lower the signal. In a few lines:
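Human HepaRG, 48 h dosing, 8-pt half-log series from 100 uM, 0.5% DMSO vehicle, duplicates. ABCC3 mRNA by TaqMan qRT-PCR, housekeeping-normalized; bidirectional curve fit vs DMSO.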

Read-out in experiment [15]: ABC Transporter (ABCB11), ABCB11 (gene 8647)
The experiment is described as follows: LTEA_HepaRG_ABCB11: Life Technologies and Expression Analysis (LTEA) Assay for ABC Transporter (ABCB11) using HepaRG (AID 2283463). Conditions: mRNA level, 48 h; actives raise or lower the signal. In a few lines: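 HepaRG, 48 h exposure, 8-pt half-log CRC top 100 uM, 0.5% DMSO vehicle, duplicates. Readout: TaqMan qRT-PCR of ABCB11 mRNA, housekeeping-normalized (ACTB/GAPDH/POLR2A). Bidirectional fit vs DMSO baseline.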

Read-out in experiment [16]: ABC Transporter (ABCC2), ABCC2 (gene 1244)
The experiment is described as follows: LTEA_HepaRG_ABCC2: Life Technologies and Expression Analysis (LTEA) Assay for ABC Transporter (ABCC2) using HepaRG (AID 2283464). To be noted: mRNA level, 48 h; actives raise or lower the signal. In a few lines:
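HepaRG, 48 h post-plating; serum-free induction medium; cpd 8-pt, 100 uM top, half-log, 0.5% DMSO, duplicate, 48 h. Readout: ABCC2 mRNA by qRT-PCR, norm. ACTB/GAPDH/POLR2A. Bidirectional fit vs DMSO baseline.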

Read-out in experiment [17]: Broad substrate specificity ATP-binding cassette transporter ABCG2 (Homo sapiens) (UniProt Q9UNQ0)
The experiment is described as follows: LTEA_HepaRG_ABCG2: Life Technologies and Expression Analysis (LTEA) Assay for ABC Transporter (ABCG2) using HepaRG (AID 2283465). To be noted: mRNA level, 48 h; actives raise or lower the signal. The essentials: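 HepaRG, 48 h exposure, 8-pt half-log series from 100 uM, 0.5% DMSO vehicle, duplicates. Readout: ABCG2 transcript by qRT-PCR (Fluidigm array), housekeeping-normalized; bidirectional curve fit relative to DMSO baseline.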

Experiment [18] is described as follows: CEETOX_H295R_TESTO: CeeTox H295R High-throughput Steroidogenesis Assay for Testosterone (TESTO) (AID 2283457). To be noted: actives raise or lower the signal. The essentials:
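H295R, passage ≤10, 48 h dosing; media extracted with MTBE → HPLC-MS/MS for testosterone; 7-pt standard curve sets LLOQ/ULOQ; bidirectional fit vs DMSO; MTT viability same wells.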

Read-out in experiment [19]: ABC Transporter (ABCB1), ABCB1 (gene 5243)
Description: LTEA_HepaRG_ABCB1: Life Technologies and Expression Analysis (LTEA) Assay for ABC Transporter (ABCB1) using HepaRG (AID 2283460). To be noted: mRNA level, 48 h; actives raise or lower the signal. The essentials:
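HepaRG, 48 h exposure, 8-pt half-log series from 100 uM, 0.5% DMSO vehicle, duplicates. Readout: ABCB1 transcript by Fluidigm TaqMan qRT-PCR, housekeeping-normalized; bidirectional curve fit vs DMSO baseline.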

Fatty acid synthase (Homo sapiens), sequence (P49327 whole entry, looked up): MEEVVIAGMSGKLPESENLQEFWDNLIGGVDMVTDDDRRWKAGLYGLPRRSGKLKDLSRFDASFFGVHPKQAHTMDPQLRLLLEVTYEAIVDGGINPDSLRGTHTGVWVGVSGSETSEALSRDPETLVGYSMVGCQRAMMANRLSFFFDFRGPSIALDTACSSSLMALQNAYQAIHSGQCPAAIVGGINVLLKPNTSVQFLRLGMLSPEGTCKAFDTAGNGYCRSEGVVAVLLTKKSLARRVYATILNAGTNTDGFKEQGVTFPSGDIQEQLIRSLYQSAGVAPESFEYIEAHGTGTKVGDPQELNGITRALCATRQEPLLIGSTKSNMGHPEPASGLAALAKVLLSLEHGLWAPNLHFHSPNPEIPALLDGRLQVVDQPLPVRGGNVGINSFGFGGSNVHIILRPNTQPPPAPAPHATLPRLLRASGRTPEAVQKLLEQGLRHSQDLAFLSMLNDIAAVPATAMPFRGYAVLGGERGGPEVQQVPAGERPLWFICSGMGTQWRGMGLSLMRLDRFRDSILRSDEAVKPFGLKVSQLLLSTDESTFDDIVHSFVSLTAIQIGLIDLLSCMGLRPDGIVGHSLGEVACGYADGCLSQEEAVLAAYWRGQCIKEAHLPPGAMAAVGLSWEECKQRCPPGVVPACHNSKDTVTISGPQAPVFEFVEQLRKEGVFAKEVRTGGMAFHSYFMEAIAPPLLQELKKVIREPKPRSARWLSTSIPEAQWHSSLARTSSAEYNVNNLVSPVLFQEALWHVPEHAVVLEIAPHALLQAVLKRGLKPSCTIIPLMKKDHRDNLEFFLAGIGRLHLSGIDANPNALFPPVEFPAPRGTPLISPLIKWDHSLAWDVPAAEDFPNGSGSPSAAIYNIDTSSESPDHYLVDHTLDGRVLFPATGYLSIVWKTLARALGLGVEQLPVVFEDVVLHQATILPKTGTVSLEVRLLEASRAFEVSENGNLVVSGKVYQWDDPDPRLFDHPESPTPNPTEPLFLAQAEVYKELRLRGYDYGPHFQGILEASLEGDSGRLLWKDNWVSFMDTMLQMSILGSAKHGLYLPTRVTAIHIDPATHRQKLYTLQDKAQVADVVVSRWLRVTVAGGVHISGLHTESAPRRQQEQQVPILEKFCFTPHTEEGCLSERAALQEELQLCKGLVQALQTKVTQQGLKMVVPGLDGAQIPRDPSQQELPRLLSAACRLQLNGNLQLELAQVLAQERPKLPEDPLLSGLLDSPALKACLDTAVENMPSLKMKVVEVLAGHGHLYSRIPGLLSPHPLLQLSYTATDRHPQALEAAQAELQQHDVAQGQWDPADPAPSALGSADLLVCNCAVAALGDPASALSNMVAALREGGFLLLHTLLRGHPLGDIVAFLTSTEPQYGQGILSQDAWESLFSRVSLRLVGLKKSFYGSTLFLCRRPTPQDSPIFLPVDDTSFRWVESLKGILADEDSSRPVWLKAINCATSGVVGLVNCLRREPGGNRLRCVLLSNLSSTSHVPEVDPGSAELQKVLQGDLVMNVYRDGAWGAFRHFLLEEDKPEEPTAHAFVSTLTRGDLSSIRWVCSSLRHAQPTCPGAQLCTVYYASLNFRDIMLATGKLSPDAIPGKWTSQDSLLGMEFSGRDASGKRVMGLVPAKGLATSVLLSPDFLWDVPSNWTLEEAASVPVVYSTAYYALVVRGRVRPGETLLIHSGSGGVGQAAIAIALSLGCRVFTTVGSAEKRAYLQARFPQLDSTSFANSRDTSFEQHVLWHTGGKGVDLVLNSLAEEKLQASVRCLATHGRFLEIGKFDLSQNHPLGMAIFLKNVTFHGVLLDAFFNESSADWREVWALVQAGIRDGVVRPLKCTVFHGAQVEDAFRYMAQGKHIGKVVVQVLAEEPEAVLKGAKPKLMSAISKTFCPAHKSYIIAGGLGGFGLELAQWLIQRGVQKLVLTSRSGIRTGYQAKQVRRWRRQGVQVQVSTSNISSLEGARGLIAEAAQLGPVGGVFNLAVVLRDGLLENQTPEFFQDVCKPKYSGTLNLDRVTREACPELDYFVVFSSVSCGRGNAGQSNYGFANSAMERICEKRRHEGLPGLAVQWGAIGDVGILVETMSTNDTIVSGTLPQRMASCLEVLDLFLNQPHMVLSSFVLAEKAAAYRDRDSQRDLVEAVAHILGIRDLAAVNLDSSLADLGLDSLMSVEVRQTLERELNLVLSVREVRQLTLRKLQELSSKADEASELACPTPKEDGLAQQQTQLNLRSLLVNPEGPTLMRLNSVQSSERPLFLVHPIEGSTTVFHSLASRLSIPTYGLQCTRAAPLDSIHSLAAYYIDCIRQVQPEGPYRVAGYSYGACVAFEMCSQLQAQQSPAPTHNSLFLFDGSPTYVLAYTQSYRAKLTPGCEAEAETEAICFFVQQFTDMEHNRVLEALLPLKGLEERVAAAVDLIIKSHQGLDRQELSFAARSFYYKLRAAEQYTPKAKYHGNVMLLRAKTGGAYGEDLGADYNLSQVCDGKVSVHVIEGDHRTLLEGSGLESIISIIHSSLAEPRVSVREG
Broad substrate specificity ATP-binding cassette transporter ABCG2 (Homo sapiens), sequence (Q9UNQ0 whole entry, looked up): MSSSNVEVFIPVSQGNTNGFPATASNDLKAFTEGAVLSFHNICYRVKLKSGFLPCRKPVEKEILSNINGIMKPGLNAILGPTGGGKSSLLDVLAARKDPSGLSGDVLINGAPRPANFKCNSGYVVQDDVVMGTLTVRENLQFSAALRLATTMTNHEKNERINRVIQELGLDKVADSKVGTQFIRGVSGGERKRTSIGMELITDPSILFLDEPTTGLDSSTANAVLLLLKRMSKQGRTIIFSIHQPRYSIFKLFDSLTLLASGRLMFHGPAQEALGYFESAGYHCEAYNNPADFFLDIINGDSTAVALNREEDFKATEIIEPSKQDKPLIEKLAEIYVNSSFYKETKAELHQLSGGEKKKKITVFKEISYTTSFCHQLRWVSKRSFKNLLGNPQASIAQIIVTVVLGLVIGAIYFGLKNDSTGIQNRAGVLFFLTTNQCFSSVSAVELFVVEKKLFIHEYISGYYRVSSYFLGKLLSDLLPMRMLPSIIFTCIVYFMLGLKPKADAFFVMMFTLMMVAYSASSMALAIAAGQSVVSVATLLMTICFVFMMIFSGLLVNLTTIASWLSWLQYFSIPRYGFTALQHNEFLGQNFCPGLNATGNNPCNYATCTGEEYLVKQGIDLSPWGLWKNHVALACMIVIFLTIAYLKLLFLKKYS

By AC50 is commonly meant the concentration at which the activity in the assay is half-maximal. As for `CCOC(=O)C(C)OC(=O)c1cc(Oc2ccc(C(F)(F)F)cc2Cl)ccc1[N+](=O)[O-]` (stereo not drawn), the compound was called inactive in experiment [1], in [2], in experiment [4], in experiment [5], in experiment [6] and in experiment [7]. The outcome in experiment [9], in experiment [10], in experiment [12], in experiment [14] and in experiment [15] was inactive. Moreover, the AC50 in experiment [3] is 35.1 µM (active); in experiment [8], 50 µM (active); in experiment [11], 50 µM (active); in experiment [13] it was 32.2 µM (active); in experiment [16], 21.9 µM (active); in experiment [17], 19.2 µM (active).
In the case of `CC1(C)CCC(=Cc2ccc(Cl)cc2)C1(O)Cn1cncn1` (stereo not drawn), the concentration at half-maximal activity (AC50) in experiment [1] was 0.716 µM (active); in experiment [3], 6.85 µM (active); in experiment [8], 11.2 µM (active); in experiment [19] it was 4.18 µM (active). The compound was classed as inactive in experiment [2], in experiment [4], in [5], in experiment [6], in experiment [10] and in [18]. Moreover, the compound was classed as inactive in [11], in experiment [12], in experiment [14], in experiment [15], in experiment [16] and in [17].
